Compound activity (PubChem BioAssay)
The list is not random: actives were taken first. Their share in the collection is about 4.6%.
DAX1 inh-1: blocks DAX1 repression of SF-1 activated StAR promoter. HEK293T StAR-luciferase reporter, SF-1/DAX-1 repression relief. hit rate 1.1% among 370,000. AID 652010. inhibition, % at 6.8 µM;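 active means inhibition above the mean over all tested compounds plus 3 SD, cut at about 3.6% in these data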;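 further: 0% = DAX-1 cells with DMSO and 100% = cells lacking DAX-1 with DMSO; higher inhibition means more luminescence from relief of DAX-1 repression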
Wee1 stabilizer: inhibitors of human Wee1 degradation; reporter increase, % at 5 µM; hit rate 1.2% among 220,000; AID 1321; HeLa Luc-Wee1K328M stability, luciferase luminescence; 100% = proteasome inhibitor MG132 effect;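 active means activation above the mean of all tested compounds plus 3 SD, set per screening run, cut at about 8.8% in these data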;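 further: cells exposed to compound for 20 h before luminescence read; 0% = DMSO alone and 100% = MG132 at 30 µM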
ssDAF-12 act: S. stercoralis DAF-12 activation, primary screen | hit rate 1% among 370,000 | HEK293 ssDAF-12/GRIP1 lit1-tk-luc reporter, luminescence; % of 3 µM dafachronic acid response | activation, % at 6.8 µM;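 active means activation above the mean over all tested compounds plus 3 SD, cut at about 0.9% in these data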;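 further: 0% = DMSO-only wells and 100% = 3 µM delta7-dafachronic acid wells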
hcDAF12 agonist: activates DAF-12 receptor from parasite H. contortus; hit rate 1.4% among 370,000; HEK293 hcDAF-12 lit1-tk-luc reporter, luminescence; 0% DMSO, 100% Δ7-dafachronic acid; AID 652067; activation, % at 6.8 µM;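 active means activation above the mean of all tested compounds plus 3 SD, cut at about 5.5% in these data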;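 further: 100% = response to 3 µM Δ7-dafachronic acid high control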
DAX1 inh-2: NR0B1 (DAX1) inhibition; P51843; HEK293 Gal4-DAX1 luciferase reporter, luminescence; inhibition, % at 6.75 µM; hit rate 0.99% among 340,000;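 active means inhibition above the mean over all tested compounds plus 3 SD, cut at about 4.2% in these data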;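 further: 0% = DAX1-transfected cells with DMSO and 100% = empty-vector control cells with DMSO; inhibition shows as a rise in luminescence from relieved DAX1 repression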
Target sequence (P51843 207-470 limits assumed): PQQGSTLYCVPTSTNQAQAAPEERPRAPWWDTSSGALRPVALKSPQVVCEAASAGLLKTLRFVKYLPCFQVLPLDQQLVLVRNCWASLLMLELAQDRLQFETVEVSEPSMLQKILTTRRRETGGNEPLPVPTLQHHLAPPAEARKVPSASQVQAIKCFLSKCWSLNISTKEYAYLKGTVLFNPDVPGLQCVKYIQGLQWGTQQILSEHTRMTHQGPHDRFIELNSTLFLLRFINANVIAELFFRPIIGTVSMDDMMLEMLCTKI
hgDAF-12 ag: hgDAF-12 agonism, primary luciferase screen | HEK293 GAL4-hgDAF12 UAS-luciferase reporter, agonist luminescence; normalized to butyrate control | activation, % at 6.8 µM | hit rate 1.8% among 370,000;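 active means activation above a cutoff set at the mean of all screened compounds plus 3 SD, cut at about 10% in these data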;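 further: 0% = DMSO wells and 100% = sodium butyrate wells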
Wee1 stab conf: human Wee1 degradation inhibition, confirmation; shares compounds with Wee1 stabilizer; HeLa Luc-Wee1K328M degradation, luminescence; vehicle 0%, proteasome-blocked wells 100%; activation, % at 5 µM; hit rate 4% among 1,100; AID 1410; in the data active means activation above about 8.9%
An asterisk follows results filed as active; x = not tested or not shown.

SMILES	DAX1 inh-1	Wee1 stabilizer	ssDAF-12 act	hcDAF12 agonist	DAX1 inh-2	hgDAF-12 ag	Wee1 stab conf
Cn1c(SC/C=C/c2ccccc2)nnc1-c1ccco1	0	12*	-1	-3	0	0	0
CCn1c(O)c(C=Nc2ccccc2)oc1=S	1	14*	-1	1	1	2	0
CN1C(=O)c2cc(NC(=O)Nc3ccccc3)ccc2OC[C@H]2O[C@@H](CC(=O)NC3CCC3)CC[C@@H]21	1	x	-1	0	x	-1	x
O=C(CCc1nc2ccccc2c(=O)[nH]1)Nc1ccc(N2CCCCC2)cc1	0	11*	-1	1	-1	0	0
Cc1cccc(-c2nc(CSc3nc4c(c(=O)[nH]3)CCC4)c(C)o2)c1	0	11*	-1	0	0	0	-1
COc1cccc(C(=O)N2CCC(Oc3cccnc3)CC2)c1	1	x	-1	-1	x	-4	x
COc1ccc(NC(=O)/C=C/c2ccco2)cn1	2	4	-1	3	0	9	x
Cc1ccc(C(=O)CSc2nc3ccccc3c(=O)[nH]2)cc1	0	21*	0	1	1	0	1
O=C(On1c(-c2ccccc2)nc2ccccc2c1=O)c1ccco1	0	4	0	1	1	4	x
CC(Cc1c[nH]c2ccccc12)C(=O)O (configuration not stated)	-1	3	-1	1	0	-1	x
Cc1cc(C)c(C)c(S(=O)(=O)Nc2cccc(S(=O)(=O)Nc3ccccc3C(=O)O)c2)c1C	0	x	-1	-1	-2	2	x
CCC(C)c1ccc(NC(=S)NCc2ccccc2OC)cc1 (configuration not stated)	0	17*	-1	0	-2	2	2
CC(C)NC(=O)C1(C)CN(S(C)(=O)=O)CC(=O)N1Cc1cccs1 (configuration not stated)	1	x	0	0	x	-2	x
Cc1ccc(S(=O)(=O)CCC(=O)OCC(=O)NC(N)=O)cc1	1	14*	-1	1	2	2	0
Cc1cc(Cl)ccc1NC(=S)Nc1ccccn1	0	15*	0	1	4.3*	6	12*
CCOCC(=O)Nc1nc(C)cc(C)n1	0	11*	-1	1	0	1	1
Cc1nc2ccccn2c1/C(O)=C1\C(=O)C(=O)N(CCN2CCOCC2)C1c1ccncc1 (configuration not stated)	-1	2	-1	-1	0	-1	x
COC(=O)[C@]12C[C@H](CC(=O)NCc3ccc(C)o3)C(=O)N(CCc3ccc(OC)c(OC)c3)C1=C[C@H](COCc1ccccc1)O[C@@H]2C	-1	x	-1	-1	x	-2	x
O=C(Nc1nnc(SCC(=O)N2CCCc3ccccc32)s1)c1cccc2ccccc12	1	0	-1	-2	1	5	x
O=C(c1ccc(Cl)cc1)C1CCCN(C(=O)c2csnn2)C1 (configuration not stated)	0	16*	-1	0	-1	0	0
C=CCNc1nc(-c2cccs2)c(CC(=O)O)s1	1	1	-1	2	-1	2	x
C[C@@H]1CN([C@H](C)CO)S(=O)(=O)c2ccc(Br)cc2O[C@H]1CN(C)C(=O)C1CC1	-1	x	-1	2	1	0	x
Cc1ccc(CCNC(=O)CNC(=S)N(Cc2ccccc2)Cc2cccnc2)cc1	0	15*	-2	-1	-1	0	0
CCCCC(C)(O)C/C=C/[C@H]1[C@H](O)CC(=O)[C@@H]1CCCCCCC(=O)OC (some centres not stated)	x	2	x	x	x	x	x
Cc1ccc(S(=O)OCC(=O)Nc2cc(Cl)ccc2N2CCOCC2)cc1 (configuration not stated)	-1	16*	-1	0	0	3	3
SMILES	DAX1 inh-1	Wee1 stabilizer	ssDAF-12 act	hcDAF12 agonist	DAX1 inh-2	hgDAF-12 ag	Wee1 stab conf
COC(=O)c1ccc(NC(=O)CSc2nnc(C(C)NC(=O)c3ccccc3Cl)n2C)cc1 (configuration not stated)	-1	22*	-1	-1	1	1	0
Cc1ccccc1OCc1nc2ccccc2c(=O)n1/N=C/c1cn[nH]c1-c1ccccc1	0	11*	-1	3	-2	7	6
CC(=O)Nc1cccc(/C(C)=N/NC(=O)c2cccc(S(=O)(=O)N3CCOCC3)c2)c1	0	14*	-1	-3	0	1	-1
COc1ccc(OCCn2c(=O)sc3ccccc32)cc1	1	13*	-1	2	3	9	1
CCCCOC(=O)CCc1c(C)n[nH]c1C	0	12*	-2	-1	x	-2	2
Cc1nn(CC(=O)N(C)C2CCS(=O)(=O)C2)c(C)c1S(=O)(=O)N(C)C (configuration not stated)	1	x	-2	0	0	1	x
COc1cc(-c2nc3ccccn3c2/N=C/c2cccc(F)c2)ccc1O	0	-1	-1	-1	1	-2	x
C=CCNCCCOc1ccc(C(C)(C)c2ccccc2)cc1	1	13*	0	-1	0	4	-1
COc1cccc(NC(=O)COC(=O)C2CCCCC2)c1	-2	x	-1	-2	0	-2	x
COC(=O)C1=C(N)Oc2cc(C)n(Cc3ccncc3)c(=O)c2C1c1cccnc1 (configuration not stated)	2	14*	-1	3	-1	3	0
COCCNC(=O)CN(CC1CCCO1)C(=O)CCC(=O)Nc1ccccn1 (configuration not stated)	0	11*	-1	0	2	0	0
O=C(NCCSc1ccccc1)c1ccc(CN2CCOCC2)cc1	2	15*	0	4	2	10	6
NC(=S)N/N=C/c1ccc(Br)o1	-1	17*	-1	-2	0	0	2
C[C@@H]1CN([C@@H](C)CO)C(=O)c2cc(C#Cc3ccccc3)cnc2O[C@H]1CN(C)C(=O)c1ccccc1F	-1	x	-2	0	1	3	x
C[C@@H]1CN([C@@H](C)CO)S(=O)(=O)c2ccc(/C=C/c3ccccc3)cc2O[C@@H]1CN(C)Cc1ccc(C(=O)O)cc1	-2	x	-1	1	-2	2	x
CCOc1ccc(OCC(=O)Nc2nccs2)cc1	x	-3	x	x	-3	x	x
Cc1ccc(-c2nn(-c3ccc(F)cc3)cc2C(=O)NCCCN2CCCC2=O)cc1	-1	x	-1	0	0	0	x
C=CCN(Cc1ccc2c(c1)OCO2)C(C#CC1CC1)C(C)C (configuration not stated)	-1	x	-1	0	x	-2	x
CC(C)n1ncc2c(C(=O)NCC(=O)Nc3ccccc3Br)cc(C3CC3)nc21	x	x	x	x	0	x	x
COc1cc(C(=O)Nc2nc3ccccc3[nH]2)ccc1OC(F)F	0	12*	-1	-2	1	5	6
